Compound activity from PubChem BioAssay.
Hits are enriched below; roughly 21% of the tested compounds scored in any of these assays.
Pf growth 48h: inhibits P. falciparum growth in the first generation, 48 h | Potency, µM (titrated, usually from 28.7 µM), hits mostly inhibitors | hit rate 5.9% among 310,000 | P. falciparum luciferase growth in erythrocytes, 48 h
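Growth was read as firefly luciferase luminescence after a 48 h, 37 C, 5% CO2 exposure of compounds to reporter-bearing P. falciparum cultures (0.1% parasitemia, 2% hematocrit final) in Albumax-supplemented RPMI 1640.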
Cycloheximide cs: affects cycloheximide protein synthesis inhibition readout, counter-screen; hit rate 12% among 300,000; AID 2314; max response, %; cell reporter, cycloheximide protein synthesis inhibition counterscreen; in the data active = max response mostly above about 13%, no sharp cut-off; inactive = mostly below about 14%; also: read at 38.3 µM for the half of the compounds with a filed dose
NS1 function inh: influenza NS1 inhibition; Potency, µM (top dose mostly 46.1 µM); hit rate 0.4% among 270,000; AID 2326; calls by dose curve; also: actives are rising curves; nearly all actives have a fitted effect of over 50% in size
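Read-out: OD600 growth recovery of NS1-expressing budding yeast. Cells grown overnight at 30C in -URA glucose medium, washed, resuspended and diluted 1:100 in 2% galactose assay medium, pH 6.0. Same strain lacking NS1 served as positive control.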
Shiga toxin inh: Shiga toxin inhibition | Vero cells, Shiga toxin protein synthesis inhibition reporter | hit rate 9.2% among 290,000 | AID 2315 | inhibition, % at 38.7 µM; in the data active = inhibition mostly above about 28%, no sharp cut-off; inactive = mostly below about 43%
Pf growth 96h: P. falciparum growth inhibition at 96 hours; Potency, µM (titrated, usually from 28.7 µM), actives largely listed as inhibitors; P. falciparum luciferase reporter growth, 96 h; hit rate 6.9% among 320,000
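Plates of compound plus infected erythrocytes (2% hematocrit, 0.05% parasitemia final) incubate 96 hours, 37 C, 5% CO2. Detection reagent added; reduced luminescence from the parasites' luciferase reporter flags inhibition.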
Each line names hits and unclear results; the compound was inactive in the other large screens. Unless noted, calls follow the shape of the dose curve; as a rule, active = well fitted inhibition curve with a large enough effect; inconclusive = small, poorly fitted or top-dose-only effect, or another doubt; inactive = no such curve, though single readings can be large or run the other way.

Cc1cc(C(=O)N2CCCC(C(=O)c3ccc4ccccc4c3)C2)n(C)n1 (centres undefined)	Pf growth 48h inconclusive
Cc1cccc2nc(-c3ccco3)c(Nc3ccccc3)n12	none (no result: NS1 function inh)
COCCn1nnnc1C(C(C)C)N(Cc1ccccc1)Cc1cc2cc(OC)ccc2[nH]c1=O (centres undefined)	Pf growth 48h 8.3µM
O=C(NCc1cccs1)c1csc2c1CCCCC2	Cycloheximide cs 21, NS1 function inh inconclusive, Pf growth 96h inconclusive
NS(=O)(=O)c1cc(C(=O)Nc2ccc3c(c2)CCC3)ccc1Cl	Cycloheximide cs 20.1, Shiga toxin inh 89.1
S=C(NC1CCCC1)N1CCN(C/C=C/c2ccccc2)CC1	none (no result: NS1 function inh)
CC(C)C(NC(=O)CCNC(=O)c1ccccc1Cl)c1nc2ccccc2[nH]1 (centres undefined)	Pf growth 48h inconclusive (no result: Cycloheximide cs, NS1 function inh, Shiga toxin inh)
O=c1nc(-c2ccccc2)c2cc(Br)ccc2[nH]1	none
COc1ccc(N(C(=O)C(C)C)S(=O)(=O)c2ccc3ccccc3c2)cc1	none (no result: Shiga toxin inh)
CC(=O)Nc1ccc(S(=O)(=O)N2CCSC2C(=O)O)cc1 (centres undefined)	Pf growth 96h 11.7µM (no result: Pf growth 48h)
C#Cc1cccc(-n2nnc(C(=O)OC)c2-c2ccccc2)c1	none (no result: Pf growth 48h)
Cc1ccccc1N(CC(=O)NCCSCc1ccccc1)S(C)(=O)=O	Pf growth 96h 11.7µM
CC(C)Cn1c(=O)c2c(nc3n2CCCN3Cc2ccccc2)n(C)c1=O	Pf growth 48h 10µM, Pf growth 96h 12µM
Cc1ccc(NC(=O)CN2CCCC2)cc1	none (no result: Shiga toxin inh)
COc1ccc(N(CC(=O)N2CCc3ccccc3C2)S(C)(=O)=O)cc1	none (no result: Pf growth 48h)
Cc1cccnc1NC(=O)C(C)Oc1ccccc1 (centres undefined)	NS1 function inh inconclusive
COc1ccc(C(=O)NCC(=O)N/N=C/c2cn[nH]c2-c2ccccc2)cc1	none (no result: NS1 function inh)
COc1cc(OC)c2c(-c3cccc(/C=C/c4ccc(F)cc4)c3)cc(=O)oc2c1	Cycloheximide cs 50, Shiga toxin inh active (no result: Pf growth 48h, NS1 function inh, Pf growth 96h)
O=C(Nc1nnc(-c2ccc(Cl)cc2)o1)Nc1ccccc1F	Shiga toxin inh 34.2
O=c1cc(COc2ccccc2[N+](=O)[O-])nc2sccn12	Pf growth 96h inconclusive
COc1cccc(NC(=S)NN2C(C)CCCC2C)c1 (centres undefined)	Pf growth 48h inconclusive, Pf growth 96h inconclusive
Nc1c2c(nc3ccccc13)N(C1CCCCC1)CC2	Pf growth 48h 13µM
O=C(O)c1cccc(N2C(=O)C3CC=C(Cl)CC3C2=O)c1 (centres undefined)	Pf growth 96h 10µM (no result: Pf growth 48h)
CC1CCC(C(C)C)C(OCC[N+](C)(C)C)C1 (centres undefined)	Pf growth 48h 3.7µM
COc1ccc(C(=O)NNC(=O)c2ccccc2[N+](=O)[O-])cc1	Cycloheximide cs 32, Shiga toxin inh 37, Pf growth 96h 13µM
CCc1ccc(N(CC(=O)NC2CCCCC2)S(=O)(=O)c2c(C)noc2C)cc1	Pf growth 96h 1.9µM (no result: Pf growth 48h)
Fc1ccc(/C=N/N2CCN(Cc3ccccc3)CC2)cc1	Cycloheximide cs 20, Shiga toxin inh 62, Pf growth 96h 9.3µM
Cc1nc(SCC(=O)N2CCC(Cc3ccccc3)CC2)[nH]c(=O)c1C	Pf growth 96h inconclusive (no result: Cycloheximide cs, NS1 function inh, Shiga toxin inh)
O=C(CSCc1ccc([N+](=O)[O-])cc1)Nc1ccc(S(=O)(=O)N2CCCCCC2)cc1	Pf growth 48h inconclusive, Pf growth 96h 10µM
Cc1cc(NC(=O)CSc2ccccn2)no1	none (no result: NS1 function inh)
O=C(Nc1nc(-c2cc(F)ccc2F)cs1)c1ccccn1	Cycloheximide cs 15, Shiga toxin inh 42, Pf growth 96h inconclusive (no result: NS1 function inh)
CCOC(=O)N/N=C/c1cc(C)n(-c2ccccc2)c1C	Pf growth 48h inconclusive, Cycloheximide cs 35, Shiga toxin inh 71, Pf growth 96h inconclusive
C#C[C@]1(O)CC[C@H]2[C@H]3CCc4cc(O)ccc4[C@@H]3CC[C@@]21C	none (no result: Pf growth 48h, NS1 function inh, Pf growth 96h)
Nc1c(S(=O)(=O)c2ccccc2)nnn1-c1ccccc1	Pf growth 96h inconclusive
Cc1ccc(OCC(=O)N2N=C(c3cccnc3)CC2(O)C(F)(F)F)cc1C (centres undefined)	Pf growth 48h inconclusive, Pf growth 96h 9.3µM
C[C@@]12C=Cc3occc3[C@H]1CC[C@@]13C[C@@H](CC[C@H]12)[C@@](O)(CO)C3	none (no result: Pf growth 48h, NS1 function inh, Pf growth 96h)
Cc1ccc(C)c(S(=O)(=O)N2CCN(C(=O)Cn3cnc4c3c(=O)n(C)c(=O)n4C)CC2)c1	none
CC(C)[C@H]1CN=C2N(CCNC(=O)CCC3CCCCC3)[C@H](Cc3ccc(O)cc3)CN21	Pf growth 48h 9.3µM, Pf growth 96h inconclusive
O=C(Nc1nnc(SCCC2OCCO2)s1)C1CC(=O)N(c2ccccc2)C1 (centres undefined)	Pf growth 96h inconclusive
CCCCCn1c(=O)[nH]c2cc(C(=O)N3CCN(c4ccc(C(C)=O)cc4)CC3)ccc2c1=O	Pf growth 48h inconclusive, Pf growth 96h 12µM
COc1ccccc1N1C(=O)C2C(c3ccccc3F)NN(C(=O)c3ccc(C)cc3)C2C1=O (centres undefined)	Pf growth 96h inconclusive
O=C(CCN1C(=O)/C(=C/c2ccccc2)SC1=S)N[C@@H](CO)Cc1ccccc1	Pf growth 96h 13.1µM
CCOc1ccc2nc3cc(NCc4ccc(OC)cc4)ccc3c(N)c2c1	Pf growth 48h 2.3µM, Pf growth 96h 2.6µM
COc1cccc(CN(C(=O)c2ccccc2Br)C2CCS(=O)(=O)C2)c1 (centres undefined)	Pf growth 96h inconclusive
O/N=C/c1ccccc1OCc1ccc(Cl)cc1	Cycloheximide cs 43.8, Shiga toxin inh 63.1
COc1ccccc1-n1c(SCC(=O)Nc2ccc(NC(C)=O)cc2)nc2c([nH]c3ccccc32)c1=O	NS1 function inh inconclusive, Pf growth 96h 13µM
CC(=O)c1cccc(NC(=O)COc2cc3oc(=O)c(CC(C)O)c(C)c3cc2Cl)c1 (centres undefined)	Pf growth 48h inconclusive, Pf growth 96h 10µM
Cc1cc(C)c(C#N)c(SCC(=O)Nc2nonc2N)n1	Cycloheximide cs 29.1, Shiga toxin inh 72.3
COc1ccccc1C(=O)Nc1nnc(S(=O)(=O)N2CCN(c3ccc(F)cc3)CC2)s1	none
COc1cc(CN2CC(=O)N(c3cccc(Cl)c3C)C2=S)cc(OC)c1OC	Pf growth 48h 2.6µM
Cc1ccc(C)c(OCC(O)CN2CCc3ccccc3C2)c1C (centres undefined)	Pf growth 48h 9.3µM, Pf growth 96h 12µM
CC(C)C[C@H](NC(=O)[C@H](CO)NC(=O)[C@H](C)NC(=O)[C@H](CCCN=C(N)N)NC(=O)[C@H](CCCN=C(N)N)NC(=O)[C@@H](N)CC(C)C)C(=O)NCC(=O)O	none (no result: Pf growth 48h, NS1 function inh, Pf growth 96h)
CCOC(=O)c1ccc(NC2=CC(=O)C(=O)c3ccccc32)cc1	Pf growth 48h 5.9µM
COc1ccc(-n2nc(C(=O)NCC(=O)N3CCCC(C)C3)c3ccccc3c2=O)cc1Cl (centres undefined)	Pf growth 48h inconclusive, Cycloheximide cs 17, Shiga toxin inh 36
Cc1nn(C(C)C(=O)N2CCCC2)c(=O)c2nn(-c3ccccc3)c(C)c12 (centres undefined)	Pf growth 96h inconclusive
CCn1ccnc1CNC(=O)CC1C(=O)NCCN1Cc1ccc(OC)cc1OC (centres undefined)	none
O=C(Nc1cccc(S(=O)(=O)N2CCCC2)c1)c1cccc(S(=O)(=O)N2CCOCC2)c1	Pf growth 48h 12µM, Pf growth 96h inconclusive (no result: Cycloheximide cs, NS1 function inh, Shiga toxin inh)
CN(C)/C=C\C(=C/C(=O)C(F)(F)F)Nc1ccccc1Oc1ccccc1	Pf growth 48h inconclusive
CC(/C=N/NC(=O)CSc1nnc(SCc2ccccc2)s1)=C\c1ccco1	Cycloheximide cs 13.6, NS1 function inh inconclusive, Pf growth 96h inconclusive
O=C(N/N=C/c1ccc(O)c(O)c1)c1cccc(S(=O)(=O)N2CCCCC2)c1	none (no result: NS1 function inh)
NC(=O)c1ccccc1OCC(=O)Nc1ccc(Cl)c(Cl)c1	Cycloheximide cs 39, Shiga toxin inh 71
CCC(=O)Nc1ccc(C(=O)NCc2ccccn2)cc1	Pf growth 96h inconclusive
